According to PubChem BioAssay:
Inconclusive results are not listed. Active and inactive are the calls of the source. No cut-off is given here; in the data, nearly all actives have AC50 up to about 26 µM.

Test: JHH-DIPG-1 glioma cell viability, MIPE5.0 library, CellTiter-Glo luminescence, qHTS (AID 1347067);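 note: cells exposed to compound for 48 hours before readout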
Settings: JHH-DIPG-1 glioma viability, CellTiter-Glo ATP luminescence

SMILES | AC50 | outcome
CC[C@]1(O)CC2CN(CCc3c([nH]c4ccccc34)[C@@](C(=O)OC)(c3cc4c(cc3OC)N(C)[C@H]3[C@@](O)(C(=O)OC)[C@H](OC(C)=O)[C@]5(CC)C=CCN6CC[C@]43[C@@H]65)C2)C1 (some centres not stated) | 0.0468 µM (active) | 
C[C@]12CCC3c4ccc(O)cc4CCC3C1CCC2=O (some centres not stated) |  | inactive
OC[C@@H](O)[C@@H](O)[C@H](O)[C@@H](O)CO |  | inactive
COC(=O)/C=C/C(=O)OC |  | inactive
Cc1coc2c1C(=O)C(=O)c1c-2ccc2c1CCCC2(C)C | 7.42 µM (active) | 
COC1=C(OC)C(=O)C(C/C=C(\C)CC/C=C(\C)CC/C=C(\C)CC/C=C(/C)CC/C=C(\C)CC/C=C(\C)CC/C=C(\C)CC/C=C(\C)CC/C=C(\C)CCC=C(C)C)=C(C)C1=O |  | inactive
C[C@H]1COC2=C1C(=O)C(=O)c1c2ccc2c1CCCC2(C)C | 20.9 µM (active) | 
CCCCS(=N)(=O)CCC(N)C(=O)O (configuration not stated) |  | inactive
Nc1nc(N)c2nc(CNc3ccc(C(=O)NC(CCC(=O)O)C(=O)O)cc3)cnc2n1 (configuration not stated) |  | inactive
Clc1ccc(CCC(Cn2ccnc2)Sc2c(Cl)cccc2Cl)cc1 (configuration not stated) |  | inactive
N#CC(c1ccc(Cl)cc1)c1c(Cl)cc(-n2ncc(=O)[nH]c2=O)cc1Cl (configuration not stated) |  | inactive
COc1ccc2nc3cc(Cl)ccc3c(Nc3cc(CN4CCCC4)c(O)c(CN4CCCC4)c3)c2n1 | 11.8 µM (active) | 
CC(C)C(C)/C=C/C(C)C1CCC2C3=CC=C4CC(O)CCC4(C)C3CCC21C (configuration not stated) |  | inactive
CC(C)(CO)[C@@H](O)C(=O)NCCC(=O)O |  | inactive
CN1C(C(=O)Nc2ccccn2)=C(O)c2sc(Cl)cc2S1(=O)=O |  | inactive
CC(=O)NC(CS)C(=O)O (configuration not stated) |  | inactive
CC(NCCc1ccc(O)cc1)C(O)c1ccc(O)cc1 (configuration not stated) |  | inactive
CN[C@@H]1[C@H](O[C@H]2[C@H](O[C@@H]3[C@@H](O)[C@H](O)[C@@H](N=C(N)N)[C@H](O)[C@H]3N=C(N)N)O[C@@H](C)[C@]2(O)C=O)O[C@@H](CO)[C@H](O)[C@H]1O |  | inactive
Cc1c(-c2cnccn2)ssc1=S | 14.8 µM (active) | 
Nc1nc(F)nc2c1ncn2[C@@H]1O[C@H](COP(=O)(O)O)[C@@H](O)[C@@H]1O |  | inactive
Cc1cc2nc3c(=O)[nH]c(=O)nc-3n(CC(O)C(O)C(O)CO)c2cc1C (configuration not stated) |  | inactive
N[C@@H](CC(=O)N1CCn2c(nnc2C(F)(F)F)C1)Cc1cc(F)c(F)cc1F |  | inactive
